Records with an inconclusive call do not appear. A number with no mark means an inactive call. Active and inactive are the calls of the source. The call rests on the fitted dose curve.
On the % scale 0 is the no-effect control and ±100 the full control effect; potency means the concentration at half of the fitted maximal effect.

The target of this assay is Beta-2 adrenergic receptor (Homo sapiens) (UniProt P07550). Put plainly: Adrenergic beta2 receptor (ADRB2) small molecule antagonists, cell-based qHTS assay (AID 1963592). Further: nearly all actives have a fitted effect of over 50% in size. The settings on record: CHO-ADRB2 cells, isoproterenol-stimulated cAMP HTRF ratio, 0.5 h; series mostly up to 92.4 µM; activity change, negative = inhibition: at the top concentration. From the text: U.S. Tox21 Program National Center for Advancing Translational Sciences [NCATS] Division of Preclinical Innovation [DPI] U.S. Environmental Protection Agency [EPA] National Institutes of Environmental Health Sciences [NIEHS] National Toxicology Program [NTP] U.S. Food and Drug Administration [FDA] Tox21 Assay Overview: Beta adrenergic receptors (Beta-ARs) belong to the G-protein coupled receptor (GPCR) superfamily, includes three subtypes - beta1, beta2, and beta3. Beta1-AR is the predominant receptor subtype expressed in the heart, and beta2-AR is expressed in the kidney, lung, blood vessel and in the heart, and beta3 is found in the adipocytes. Beta1 and 2 ARs couple to Gs protein and elevate cyclic adenosine mono phosphate (cAMP), which activates protein kinase A and leads to the downstream signaling responsible for the physiological actions. Beta-AR agonists or antagonists are the most prescribed therapeutic agents for heart failure and asthma, and these were one of the first target receptors for the rational drug design. Tox21 10K compound library was screened using the cAMP-Gs dynamic assay (Cisbio Bioassays, Shelton, CT) to identify agonists/antagonists of the Gs-coupled human adrenergic, beta2 receptor (ADRB2) in the CHO-ADRB2 cell line (Codex BioSolutions, Inc. Gaithersburg, MD), which stably over-expresses ADRB2. The principle of cAMP-Gs dynamic assay is based on HTRF technology, which facilitates the fluorescence resonance energy transfer (FRET) between donor Europium cryptate and acceptor d2-labeled cAMP. The cAMP generated within cells competes with the red acceptor, d2-labled cAMP, for binding to the monoclonal anti-cAMP-cryptate (Europium donor). An increase in intracellular cAMP leads to the disruption of FRET signal, and the signal is inversely proportional to the cAMP concentration. Propranolol HCl (Sigma-Aldrich, St. Louis, MO) was used as a positive control in the screening.
Sequence of Beta-2 adrenergic receptor (Homo sapiens) (P07550 whole entry, looked up): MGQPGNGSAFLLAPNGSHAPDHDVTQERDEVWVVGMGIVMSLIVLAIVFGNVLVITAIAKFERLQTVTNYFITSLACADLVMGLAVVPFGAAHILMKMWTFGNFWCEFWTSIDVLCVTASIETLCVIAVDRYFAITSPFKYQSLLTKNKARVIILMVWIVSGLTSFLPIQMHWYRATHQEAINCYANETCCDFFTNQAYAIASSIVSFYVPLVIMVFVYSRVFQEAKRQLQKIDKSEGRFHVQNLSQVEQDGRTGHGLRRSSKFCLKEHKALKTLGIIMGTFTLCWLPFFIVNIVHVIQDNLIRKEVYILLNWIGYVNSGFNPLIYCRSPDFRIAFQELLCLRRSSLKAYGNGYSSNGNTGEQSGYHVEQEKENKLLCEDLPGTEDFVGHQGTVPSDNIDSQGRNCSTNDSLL
Tox21 Assay Protocol Summary: CHO-ADRB2 cells were dispensed at 1,000/well in 4uL assay medium into white/solid 1536-well plates (Greiner Bio-One North America Inc., Monroe, NC) using a Multidrop Combi dispenser (ThermoFisher Scientific, Waltham, MA). The assay plates were incubated at 37C and 5% CO2 for an overnight (18-20hr). Then positive control and test compounds dissolved in DMSO were transferred to the assay plates at 23nL using a Pintool station (Wako, San Diego, CA). Following the compound and positive control transfer, 1uL agonist-stimulation mix containing 1nM Isoproterenol HCl, 100uM IBMX and 25uM Ro-20-1724 was added to each well of the assay plates using BioRAPTR Flying Reagent Dispenser (FRD, Beckman Coulter, Brea, CA). The assay plates were incubated at room temperature for 0.5hr. Then 2.5ul each d2-labled cAMP and anti-cAMP-cryptate solutions were added separately to each well of the assay plates using an FRD and the assay plates were incubated at room temperature for 1hr. The fluorescence signal was measured at two different wavelengths (665nm and 615nm) using an Envision plate reader (Perkin Elmer, Shelton, CT). Data were expressed as the ratio of 665 nm/615 nm.
(In general: Quantitative high-throughput screening tests each substance at several concentrations.)
On to `C=Cc1ccc(C=C)cc1`, for which the “activity change, negative = inhibition” value is 13.1%.
On the same count and under the same terms, to `O=C(N/N=C/c1ccc([N+](=O)[O-])o1)c1ccc(O)cc1` belongs 2.16% [at 42.5 µM]; to `CN(C)C(=O)Oc1cccc([N+](C)(C)C)c1`, -0.891% [at 42.5 µM]; to `CC(C)c1ccc(O)c(C(C)C)c1`, -2.01%.
On the same count and under the same terms, to `Cc1cc2c(cc1CC(=O)c1sccc1S(=O)(=O)Nc1onc(C)c1Cl)OCO2` belongs -11.5% [at 42.5 µM].
The same measure, in the same setting: to `C=CC[N+]1([C@H]2C[C@H]3[C@@H]4CC[C@H]5C[C@H](OC(C)=O)[C@@H](N6CCCCC6)C[C@]5(C)[C@H]4CC[C@]3(C)[C@H]2OC(=O)CC)CCCCC1` belongs -4.69% [at 42.5 µM].
Take `CCN(CCCc1ccccc1)CCCc1ccccc1`: the “activity change, negative = inhibition” value is -24% [at 42.5 µM].
Same read-out and setting: to `CCN1CCOCC1` belongs 1.65%; to `CC[N+](CC)(CC)CCOC(=O)C(C1CCCC1)C1CCCC1`, 0.728% [at 42.5 µM]; to `CC1CN(c2ccccc2)NC1=O` (stereo not given), -8.83%.
On to `C1CN(SSN2CCOCC2)CCO1`, for which the Potency result was “inactive”.
Take `c1ccc2sc(SN(C3CCCCC3)C3CCCCC3)nc2c1`: the “activity change, negative = inhibition” value was -2.68%.
Same read-out and setting: the result for `O=[N+]([O-])c1cc[n+]([O-])cc1` reads 22.6%; that for `CC(=O)c1ccc2c(c1)N(CCCN(C)C)c1ccccc1S2`, -21.7% [at 42.5 µM].
With `CCCCOCCOC(=O)COc1nc(Cl)c(Cl)cc1Cl`, the “activity change, negative = inhibition” value is -14.5%.
Still for that read-out and setting: the result for `CC1CCC(CO)CC1` (stereo not given) reads 0.163%.
Consider `CN(C)CCCN1c2ccccc2CCc2ccccc21`, for which the Potency was 29.8 µM (active).
`O=C(OCC(O)CO)c1ccccc1Nc1ccnc2cc(Cl)ccc12` (stereo not given): the “activity change, negative = inhibition” value is 0.03% [at 42.5 µM].
Consider `OCCN(CCO)c1nc(N2CCCCC2)c2nc(N(CCO)CCO)nc(N3CCCCC3)c2n1`, for which the “activity change, negative = inhibition” value was -13.7% [at 42.5 µM].
Consider `CC[C@]1(O)C[C@H]2CN(CCc3c([nH]c4ccccc34)[C@@](C(=O)OC)(c3cc4c(cc3OC)N(C=O)[C@H]3[C@@](O)(C(=O)OC)[C@H](OC(C)=O)[C@]5(CC)C=CCN6CC[C@]43[C@@H]65)C2)C1`, for which the “activity change, negative = inhibition” value is 0.366% [at 42.5 µM].
Take `CC1=CC=C(C(C)C)CC1`: the “activity change, negative = inhibition” value is -11.1%.
Regarding `O=C(c1ccccc1)c1ccccc1`, the Potency entry was “inactive”.
On to `CCOC(=O)C1=NN(c2ccccc2)C(=O)C1`, for which the “activity change, negative = inhibition” value was -18.4%.
The same measure, in the same setting: the result for `CCCCCCCCCCOC(=O)c1ccccc1C(=O)OCCCCCCCC` reads -0.371%; that for `Cc1ccc([N+](=O)[O-])cc1Cl`, 4.53%.
Turning to `CCCCOC(=O)CCC(C)=O`, the “activity change, negative = inhibition” value is 2.91%.
In the case of `CN(C)CCOc1ccc(/C(=C(/CCCl)c2ccccc2)c2ccccc2)cc1`, the Potency is 57.2 µM (active).
With `COc1cc(S(=O)(=O)Nc2ccccc2)c(OC)cc1N`, the “activity change, negative = inhibition” value is -8.28%.
In the case of `COC(C)CCO` (stereo not given), the “activity change, negative = inhibition” value is 1.7%.
Take `CC(C)n1c(/C=C/[C@@H](O)C[C@@H](O)CC(=O)O)c(-c2ccc(F)cc2)c2ccccc21`: the Potency result was “inactive”.
Take `C[C@@H]1C[C@H]2[C@@H]3C[C@H](F)C4=CC(=O)C=C[C@]4(C)[C@@]3(F)[C@@H](O)C[C@]2(C)[C@@]1(O)C(=O)CO`: the “activity change, negative = inhibition” value is 13.3% [at 42.5 µM].
On to `CCSCC`, for which the “activity change, negative = inhibition” value is -11.6%.
In the case of `CCCCNc1cc(C(=O)O)cc(S(N)(=O)=O)c1Oc1ccccc1`, the “activity change, negative = inhibition” value was 2.29% [at 42.5 µM].
With `CCCCCCCCCCCCCCC[C@H](O)[C@@H](N)CO`, the “activity change, negative = inhibition” value was -6.03% [at 42.5 µM].
The same measure, in the same setting: to `CC(=O)OC/C=C(/C)CCC=C(C)C` belongs 14.3%; to `CCN(CC)CCNC(=O)COc1ccc(OC)cc1`, 3.57% [at 42.5 µM].
The same measure, in the same setting: the result for `CCCCCCCCC(CCCCCC)C(=O)O` (stereo not given) reads 1.62%.
On to `COc1cccc(CCc2ccccc2OCC(CN(C)C)OC(=O)CCC(=O)O)c1` (stereo not given), for which the Potency was 4.73 µM (active).
In the case of `CN(C)CCCO[C@@H]1[C@H]2OC(C)(C)O[C@H]2O[C@@H]1C(O)CO` (stereo not given in full), the “activity change, negative = inhibition” value was -5.7% [at 42.5 µM].
The same measure, in the same setting: the result for `CCCC(=O)OCCC(C)CCC=C(C)C` (stereo not given) reads 12.3%.

For the origin of these results see PubChem BioAssay (Tox21).
